Holding throughout (experiment): DAPPL (digital affinity profiling via proximity ligation, sequencing); 10 mM Tris-HCl pH 7.5, 50 mM NaCl, 1 mM DTT, 4% glycerol, room temperature, 30 min; GST-TFs on glutathione beads, 16-mer random dsDNA library, 0.1% formaldehyde crosslink after washing; high values mean tight binding
Common to all, as to settings: protein: recombinant; tags: N-terminal GST; dsDNA, one strand shown

One assay concerns the target T1, FLI1 (Homo sapiens, UniProt Q01543 1-452).
T1 sequence: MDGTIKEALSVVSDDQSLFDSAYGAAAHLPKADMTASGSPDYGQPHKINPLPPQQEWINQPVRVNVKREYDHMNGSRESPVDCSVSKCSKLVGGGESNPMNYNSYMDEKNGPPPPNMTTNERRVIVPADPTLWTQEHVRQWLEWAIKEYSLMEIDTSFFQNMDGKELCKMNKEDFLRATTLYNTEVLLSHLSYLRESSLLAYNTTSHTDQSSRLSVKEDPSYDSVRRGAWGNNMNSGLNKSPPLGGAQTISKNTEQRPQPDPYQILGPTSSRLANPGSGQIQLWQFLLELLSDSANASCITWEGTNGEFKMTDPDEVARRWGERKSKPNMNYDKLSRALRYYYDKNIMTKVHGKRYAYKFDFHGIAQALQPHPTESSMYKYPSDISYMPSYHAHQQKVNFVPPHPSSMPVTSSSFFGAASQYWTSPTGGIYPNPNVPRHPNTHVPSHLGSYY
The method, boiled down:
(§1)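 Pools of DNA-barcoded human transcription factors, expressed in yeast as GST fusions on glutathione beads and combined with a tag-only sample, were incubated with 200 nmole of a 16-mer random double-stranded DNA library. Incubation took 30 min at room temperature in Tris/NaCl/DTT/glycerol buffer and was followed by washing, 0.1% formaldehyde crosslinking, proximity ligation (BsaI/T4 ligase, 1 h, 37 °C), PCR amplification and sequencing on an Illumina NextSeq500. Binding signal is the ratio of a hexamer's read frequency for a factor to its frequency for the tag-only sample.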

For the next assay, the target named is T2, ELK1 (Homo sapiens, UniProt P19419 1-428).
T2 sequence: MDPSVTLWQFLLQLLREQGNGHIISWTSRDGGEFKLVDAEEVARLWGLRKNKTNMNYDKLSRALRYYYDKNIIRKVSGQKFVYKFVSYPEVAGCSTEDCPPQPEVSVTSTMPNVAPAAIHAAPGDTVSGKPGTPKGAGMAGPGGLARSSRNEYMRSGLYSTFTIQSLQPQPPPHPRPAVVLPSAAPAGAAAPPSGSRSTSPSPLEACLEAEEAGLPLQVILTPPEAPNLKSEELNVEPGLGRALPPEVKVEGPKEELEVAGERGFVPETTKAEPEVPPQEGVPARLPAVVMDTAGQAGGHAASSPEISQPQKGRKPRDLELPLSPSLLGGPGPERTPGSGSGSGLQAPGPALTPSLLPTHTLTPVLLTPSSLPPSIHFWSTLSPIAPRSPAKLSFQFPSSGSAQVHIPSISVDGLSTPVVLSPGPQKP
The method, boiled down: as §1

In another assay the target is T3, GABPA (Homo sapiens, UniProt Q06546 1-454).
T3 sequence: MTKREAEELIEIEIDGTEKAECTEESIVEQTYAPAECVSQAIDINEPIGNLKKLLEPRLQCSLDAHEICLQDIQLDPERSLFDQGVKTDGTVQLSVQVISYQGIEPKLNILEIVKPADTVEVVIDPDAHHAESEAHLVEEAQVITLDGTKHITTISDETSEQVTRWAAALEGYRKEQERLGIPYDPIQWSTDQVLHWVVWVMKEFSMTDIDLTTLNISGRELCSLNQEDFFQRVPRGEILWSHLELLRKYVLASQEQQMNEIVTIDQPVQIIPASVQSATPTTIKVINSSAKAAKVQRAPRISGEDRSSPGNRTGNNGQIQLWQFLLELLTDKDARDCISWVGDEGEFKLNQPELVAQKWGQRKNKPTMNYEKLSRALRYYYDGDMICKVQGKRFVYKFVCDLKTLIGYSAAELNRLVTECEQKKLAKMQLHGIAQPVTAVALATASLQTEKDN
In a few lines: as §1

Another assay has as its target T4, ERG (Homo sapiens, UniProt P11308 1-479).
T4 sequence: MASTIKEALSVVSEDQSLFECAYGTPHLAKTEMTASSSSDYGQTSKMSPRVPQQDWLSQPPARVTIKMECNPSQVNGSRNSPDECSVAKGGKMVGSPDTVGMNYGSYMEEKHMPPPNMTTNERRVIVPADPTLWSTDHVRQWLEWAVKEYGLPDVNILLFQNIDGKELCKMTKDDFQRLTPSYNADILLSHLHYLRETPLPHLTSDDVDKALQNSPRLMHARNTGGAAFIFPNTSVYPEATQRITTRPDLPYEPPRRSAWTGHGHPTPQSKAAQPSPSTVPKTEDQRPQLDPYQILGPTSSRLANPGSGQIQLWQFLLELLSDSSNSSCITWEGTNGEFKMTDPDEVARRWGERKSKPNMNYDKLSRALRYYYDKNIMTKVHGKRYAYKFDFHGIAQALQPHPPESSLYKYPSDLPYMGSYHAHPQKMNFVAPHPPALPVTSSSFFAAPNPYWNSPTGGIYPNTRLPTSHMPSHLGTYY
The method, boiled down: as §1

Another assay addresses ELF1 (Homo sapiens, UniProt P32519 1-619). In a few lines: as §1
The target in a further assay is T5, EHF (Homo sapiens, UniProt Q9NZC4 1-300).
T5 sequence: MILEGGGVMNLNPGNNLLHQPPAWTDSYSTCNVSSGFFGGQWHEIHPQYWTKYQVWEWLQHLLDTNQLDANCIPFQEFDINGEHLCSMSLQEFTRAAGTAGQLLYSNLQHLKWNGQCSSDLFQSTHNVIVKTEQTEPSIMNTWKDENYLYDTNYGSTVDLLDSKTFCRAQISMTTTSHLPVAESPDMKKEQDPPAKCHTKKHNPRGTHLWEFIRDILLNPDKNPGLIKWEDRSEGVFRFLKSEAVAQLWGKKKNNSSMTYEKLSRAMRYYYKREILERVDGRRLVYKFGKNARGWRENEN
The method, boiled down:
as §1

A further assay has as its target SPI1 (Homo sapiens, UniProt P17947 1-270). In a few lines:
as §1

The target of another assay is SPIB (Homo sapiens, UniProt Q01892 1-262). In a few lines:
as §1

The target in the next assay is ETV5 (Homo sapiens, UniProt P41161 1-510). In a few lines: as §1
ETV5, sequence (P41161 whole entry): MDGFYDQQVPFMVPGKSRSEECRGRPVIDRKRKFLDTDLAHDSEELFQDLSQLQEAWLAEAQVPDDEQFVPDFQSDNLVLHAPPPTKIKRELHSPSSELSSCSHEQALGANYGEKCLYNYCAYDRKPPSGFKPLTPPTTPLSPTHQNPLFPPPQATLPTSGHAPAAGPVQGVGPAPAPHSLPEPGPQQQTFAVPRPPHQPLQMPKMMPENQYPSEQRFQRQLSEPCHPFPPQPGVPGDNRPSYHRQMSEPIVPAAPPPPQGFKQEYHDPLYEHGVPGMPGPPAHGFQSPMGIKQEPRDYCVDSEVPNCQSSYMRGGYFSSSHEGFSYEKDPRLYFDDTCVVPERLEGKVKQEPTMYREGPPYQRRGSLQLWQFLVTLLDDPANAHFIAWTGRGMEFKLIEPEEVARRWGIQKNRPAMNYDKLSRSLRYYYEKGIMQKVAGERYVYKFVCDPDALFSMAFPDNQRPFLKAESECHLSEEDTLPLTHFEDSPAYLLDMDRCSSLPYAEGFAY
The target in a further assay is T6, SPIC (Homo sapiens, UniProt Q8N5J4 1-248).
T6 sequence: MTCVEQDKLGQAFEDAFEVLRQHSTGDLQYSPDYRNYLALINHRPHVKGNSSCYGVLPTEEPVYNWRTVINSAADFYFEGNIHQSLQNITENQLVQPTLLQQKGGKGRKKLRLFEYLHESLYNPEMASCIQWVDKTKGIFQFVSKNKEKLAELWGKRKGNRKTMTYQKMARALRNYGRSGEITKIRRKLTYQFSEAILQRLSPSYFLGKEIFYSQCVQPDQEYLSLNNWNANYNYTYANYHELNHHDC
In a few lines:
as §1

The target of a further assay is ELF4 (Homo sapiens, UniProt Q99607 1-663). In a few lines:
as §1

The next assay deals with ETV1 (Homo sapiens, UniProt P50549 1-477). In a few lines:
as §1

Another assay deals with T7, ERF (Homo sapiens, UniProt P50548 1-548).
T7 sequence: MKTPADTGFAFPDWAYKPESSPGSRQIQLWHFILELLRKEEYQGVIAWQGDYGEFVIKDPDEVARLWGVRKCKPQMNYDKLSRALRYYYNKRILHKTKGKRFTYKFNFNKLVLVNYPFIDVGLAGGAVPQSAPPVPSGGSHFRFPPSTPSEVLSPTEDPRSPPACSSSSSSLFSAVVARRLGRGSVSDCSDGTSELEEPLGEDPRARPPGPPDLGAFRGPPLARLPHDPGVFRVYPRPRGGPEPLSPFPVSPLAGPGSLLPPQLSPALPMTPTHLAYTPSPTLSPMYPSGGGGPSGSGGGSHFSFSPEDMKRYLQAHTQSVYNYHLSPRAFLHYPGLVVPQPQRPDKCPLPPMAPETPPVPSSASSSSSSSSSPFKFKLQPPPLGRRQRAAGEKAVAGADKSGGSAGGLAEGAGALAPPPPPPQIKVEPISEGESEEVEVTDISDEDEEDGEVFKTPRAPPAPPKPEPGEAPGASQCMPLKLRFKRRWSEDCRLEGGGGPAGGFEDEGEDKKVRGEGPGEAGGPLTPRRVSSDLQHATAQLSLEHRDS
The method, boiled down:
as §1

The target of another assay is T8, ETV3L (Homo sapiens, UniProt Q6ZN32 1-361).
T8 sequence: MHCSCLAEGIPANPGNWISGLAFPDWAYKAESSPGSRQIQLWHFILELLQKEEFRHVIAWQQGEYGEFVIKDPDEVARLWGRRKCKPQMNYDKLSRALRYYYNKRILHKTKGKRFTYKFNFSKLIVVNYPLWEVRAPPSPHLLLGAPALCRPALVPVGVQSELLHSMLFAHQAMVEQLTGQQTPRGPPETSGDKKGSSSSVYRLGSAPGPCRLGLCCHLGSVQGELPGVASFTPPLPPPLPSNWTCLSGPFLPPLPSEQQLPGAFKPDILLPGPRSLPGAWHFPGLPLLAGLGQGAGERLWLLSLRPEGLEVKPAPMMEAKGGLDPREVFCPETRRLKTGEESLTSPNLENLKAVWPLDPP
The method, boiled down:
as §1

A further assay addresses T9, SPDEF (Homo sapiens, UniProt O95238 1-335).
T9 sequence: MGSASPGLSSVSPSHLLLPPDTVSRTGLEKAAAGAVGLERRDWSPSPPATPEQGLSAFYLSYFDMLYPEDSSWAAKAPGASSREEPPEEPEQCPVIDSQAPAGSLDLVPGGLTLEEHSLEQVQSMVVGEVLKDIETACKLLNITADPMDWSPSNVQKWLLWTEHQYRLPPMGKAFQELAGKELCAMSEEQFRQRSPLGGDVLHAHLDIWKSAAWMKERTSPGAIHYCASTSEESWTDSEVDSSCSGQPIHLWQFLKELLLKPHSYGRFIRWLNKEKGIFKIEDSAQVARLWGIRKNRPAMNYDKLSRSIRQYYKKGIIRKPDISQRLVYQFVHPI
The method, boiled down:
as §1

In a further assay the target is T10, ELF5 (Homo sapiens, UniProt Q9UKW6-2 1-255).
T10 sequence: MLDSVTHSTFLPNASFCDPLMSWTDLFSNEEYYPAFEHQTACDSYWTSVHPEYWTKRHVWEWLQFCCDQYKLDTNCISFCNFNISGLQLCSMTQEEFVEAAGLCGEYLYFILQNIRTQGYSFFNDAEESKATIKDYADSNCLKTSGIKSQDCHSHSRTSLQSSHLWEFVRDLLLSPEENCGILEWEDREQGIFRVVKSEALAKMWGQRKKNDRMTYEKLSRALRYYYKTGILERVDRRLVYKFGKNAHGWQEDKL
The method, boiled down: as §1

In the next assay the target is T11, ETV3 (Homo sapiens, UniProt P41162-2 1-143).
T11 sequence: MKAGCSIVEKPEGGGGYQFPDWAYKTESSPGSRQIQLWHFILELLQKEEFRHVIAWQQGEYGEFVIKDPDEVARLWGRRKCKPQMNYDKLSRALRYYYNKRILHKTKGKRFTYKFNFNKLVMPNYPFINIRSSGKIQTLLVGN
In a few lines: as §1

The next assay deals with T12, FEV (Homo sapiens, UniProt Q99581 1-238).
T12 sequence: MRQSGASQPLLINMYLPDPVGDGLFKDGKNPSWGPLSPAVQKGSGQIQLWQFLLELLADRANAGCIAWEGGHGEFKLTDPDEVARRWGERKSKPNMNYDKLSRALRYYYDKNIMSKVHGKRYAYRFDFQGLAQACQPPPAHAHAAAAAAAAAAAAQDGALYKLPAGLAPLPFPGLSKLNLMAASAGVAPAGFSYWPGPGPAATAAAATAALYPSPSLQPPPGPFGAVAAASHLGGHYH
In a few lines: as §1

A further assay deals with ETV6 (Homo sapiens, UniProt P41212 1-452). The method, boiled down: as §1
ETV6, sequence (P41212 whole entry): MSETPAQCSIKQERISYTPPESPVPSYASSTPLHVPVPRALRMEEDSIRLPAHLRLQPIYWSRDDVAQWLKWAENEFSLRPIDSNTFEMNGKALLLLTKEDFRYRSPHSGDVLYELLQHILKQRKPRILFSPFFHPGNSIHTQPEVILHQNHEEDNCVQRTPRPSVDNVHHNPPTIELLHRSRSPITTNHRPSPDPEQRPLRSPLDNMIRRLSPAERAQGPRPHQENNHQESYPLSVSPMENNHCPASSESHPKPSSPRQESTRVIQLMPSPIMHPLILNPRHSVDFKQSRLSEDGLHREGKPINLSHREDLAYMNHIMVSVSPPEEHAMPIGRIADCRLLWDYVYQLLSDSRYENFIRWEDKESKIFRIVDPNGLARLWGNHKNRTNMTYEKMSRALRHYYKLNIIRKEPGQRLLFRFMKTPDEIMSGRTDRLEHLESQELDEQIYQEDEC

SPIB, sequence (Q01892 whole entry): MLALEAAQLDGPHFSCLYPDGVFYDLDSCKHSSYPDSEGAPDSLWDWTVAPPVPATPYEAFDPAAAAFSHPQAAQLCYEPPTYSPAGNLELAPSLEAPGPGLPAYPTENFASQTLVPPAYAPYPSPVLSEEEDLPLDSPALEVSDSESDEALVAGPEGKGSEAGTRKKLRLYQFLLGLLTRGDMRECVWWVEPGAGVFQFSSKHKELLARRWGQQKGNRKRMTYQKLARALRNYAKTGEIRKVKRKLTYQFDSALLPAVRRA
ETV1, sequence (P50549 whole entry): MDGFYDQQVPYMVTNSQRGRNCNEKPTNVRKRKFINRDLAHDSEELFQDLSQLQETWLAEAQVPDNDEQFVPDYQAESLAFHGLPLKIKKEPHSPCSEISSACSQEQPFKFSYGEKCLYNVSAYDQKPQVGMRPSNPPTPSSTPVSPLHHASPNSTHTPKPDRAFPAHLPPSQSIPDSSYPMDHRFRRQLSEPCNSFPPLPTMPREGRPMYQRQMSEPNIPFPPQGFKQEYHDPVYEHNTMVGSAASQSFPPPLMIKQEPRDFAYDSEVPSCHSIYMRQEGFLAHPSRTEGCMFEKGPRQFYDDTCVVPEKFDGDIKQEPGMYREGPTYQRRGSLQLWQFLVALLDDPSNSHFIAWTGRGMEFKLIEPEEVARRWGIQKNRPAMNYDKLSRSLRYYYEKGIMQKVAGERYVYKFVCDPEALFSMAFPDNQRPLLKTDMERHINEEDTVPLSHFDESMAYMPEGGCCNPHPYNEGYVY
ELF4, sequence (Q99607 whole entry): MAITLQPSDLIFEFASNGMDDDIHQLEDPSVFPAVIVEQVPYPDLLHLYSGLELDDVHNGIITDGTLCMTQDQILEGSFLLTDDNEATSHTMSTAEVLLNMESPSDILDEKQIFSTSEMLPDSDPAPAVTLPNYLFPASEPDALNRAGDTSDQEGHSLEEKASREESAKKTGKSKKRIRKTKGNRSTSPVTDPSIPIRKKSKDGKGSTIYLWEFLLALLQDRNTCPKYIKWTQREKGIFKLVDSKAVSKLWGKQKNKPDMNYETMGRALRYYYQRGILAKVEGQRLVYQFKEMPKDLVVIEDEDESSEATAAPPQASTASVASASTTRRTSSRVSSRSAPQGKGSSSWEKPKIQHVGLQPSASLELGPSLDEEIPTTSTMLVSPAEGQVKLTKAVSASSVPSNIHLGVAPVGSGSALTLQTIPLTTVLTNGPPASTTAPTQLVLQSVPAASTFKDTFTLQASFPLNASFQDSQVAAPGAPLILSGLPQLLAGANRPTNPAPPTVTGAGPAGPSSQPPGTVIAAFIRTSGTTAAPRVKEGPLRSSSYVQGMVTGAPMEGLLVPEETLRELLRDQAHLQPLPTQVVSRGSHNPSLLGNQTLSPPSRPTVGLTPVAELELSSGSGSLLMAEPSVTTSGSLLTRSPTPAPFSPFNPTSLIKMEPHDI
ELF1, sequence (P32519 whole entry): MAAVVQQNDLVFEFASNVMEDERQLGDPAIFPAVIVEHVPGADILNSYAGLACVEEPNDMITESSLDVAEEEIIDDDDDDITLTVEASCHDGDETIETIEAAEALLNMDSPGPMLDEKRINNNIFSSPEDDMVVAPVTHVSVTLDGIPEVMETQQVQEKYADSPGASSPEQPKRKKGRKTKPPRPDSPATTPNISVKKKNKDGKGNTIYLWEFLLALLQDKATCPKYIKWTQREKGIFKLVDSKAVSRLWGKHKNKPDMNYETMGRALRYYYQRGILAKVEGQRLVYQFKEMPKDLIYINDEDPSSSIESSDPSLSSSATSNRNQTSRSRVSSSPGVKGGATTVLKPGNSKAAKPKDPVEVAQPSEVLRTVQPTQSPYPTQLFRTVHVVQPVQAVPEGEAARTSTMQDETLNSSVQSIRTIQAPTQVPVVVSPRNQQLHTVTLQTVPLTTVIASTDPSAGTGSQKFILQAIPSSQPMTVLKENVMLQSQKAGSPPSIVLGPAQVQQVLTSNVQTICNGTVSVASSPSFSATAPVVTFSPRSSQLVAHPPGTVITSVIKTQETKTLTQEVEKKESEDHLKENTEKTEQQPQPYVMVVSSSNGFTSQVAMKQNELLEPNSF

In the case of GTTGAT, the binding signal with FLI1 was 1.04 fold enrichment (6-mer frequency, TF over GST control); with ELK1, 1.12 fold enrichment (6-mer frequency, TF over GST control); with GABPA it was 1.12 fold enrichment (6-mer frequency, TF over GST control); with ERG, 1.08 fold enrichment (6-mer frequency, TF over GST control); with ELF1 it was 1.11 fold enrichment (6-mer frequency, TF over GST control); in the assay with EHF it was 1.04 fold enrichment (6-mer frequency, TF over GST control). The binding signal with SPI1 was 1.12 fold enrichment (6-mer frequency, TF over GST control); with SPIB it was 1.1 fold enrichment (6-mer frequency, TF over GST control); in the assay with ETV5, 1.14 fold enrichment (6-mer frequency, TF over GST control); with SPIC, 1.17 fold enrichment (6-mer frequency, TF over GST control); with ELF4 it was 1.15 fold enrichment (6-mer frequency, TF over GST control); with ETV1, 1.09 fold enrichment (6-mer frequency, TF over GST control). For the same sequence, the binding signal was 1.05 fold enrichment (6-mer frequency, TF over GST control) with ERF; 1.09 fold enrichment (6-mer frequency, TF over GST control) with ETV3L; 1.07 fold enrichment (6-mer frequency, TF over GST control) in the assay with SPDEF; 1.05 fold enrichment (6-mer frequency, TF over GST control) with ELF5; 1.08 fold enrichment (6-mer frequency, TF over GST control) with ETV3.
For GCCCCA, the binding signal in the assay with FLI1 is 1.06 fold enrichment (6-mer frequency, TF over GST control); with ELK1 it was 1.04 fold enrichment (6-mer frequency, TF over GST control); with ERG, 1.1 fold enrichment (6-mer frequency, TF over GST control); with ELF1 it was 1.05 fold enrichment (6-mer frequency, TF over GST control); with SPIB, 1 fold enrichment (6-mer frequency, TF over GST control); in the assay with FEV, 1.07 fold enrichment (6-mer frequency, TF over GST control). Besides, the binding signal with ETV5 is 1.02 fold enrichment (6-mer frequency, TF over GST control); with SPIC it was 1.05 fold enrichment (6-mer frequency, TF over GST control); with ELF4 it was 1.07 fold enrichment (6-mer frequency, TF over GST control); in the assay with ETV1, 1.03 fold enrichment (6-mer frequency, TF over GST control); with ETV3L it was 1.12 fold enrichment (6-mer frequency, TF over GST control); in the assay with SPDEF, 1.03 fold enrichment (6-mer frequency, TF over GST control). Also, the binding signal in the assay with ETV3 was 1.06 fold enrichment (6-mer frequency, TF over GST control); in the assay with ETV6, 1.03 fold enrichment (6-mer frequency, TF over GST control).

The record behind these values is publication PMC7862700, “An all-to-all approach to the identification of sequence-specific readers for epigenetic DNA modifications on cytosine”.
